± gives the standard deviation of the averaged measurements.
Experiments:
Assay in all cases: promoter activity interaction Z-score (Lux/OD deviation from empty-vector control); higher = stronger promoter induction by the compound
[1] = tested on: E. coli BW25113 acrABp lux reporter
Procedure, shortened: (§1)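 E. coli BW25113, as wild type or one of three single-gene deletion strains, carried low-copy luxCDABE promoter reporters and grew in 40 µl LB Lennox in 384-well plates at 37°C, with OD600 and luminescence read every 30 min for 12 h. Each compound was run at four 1:2 dilutions in biological duplicates, integration spanned 0–8 h for wild type and 1–9 h for deletion strains, and wells under 10% of the median growth value were dropped. The score is the Z-transformed residual of growth-normalised luminescence fitted against a control.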

[2] = tested on: E. coli BW25113 marRABp lux reporter
Procedure, shortened: as §1

[3] = tested on: E. coli BW25113 micFp lux reporter
Procedure, shortened: as §1

[4] = tested on: E. coli BW25113 ompFp lux reporter
Procedure, shortened: as §1

[5] = tested on: E. coli BW25113 robp lux reporter
Procedure, shortened: as §1

[6] = tested on: E. coli BW25113 soxSp lux reporter
Procedure, shortened: as §1

[7] = tested on: E. coli BW25113 tolCp lux reporter
Procedure, shortened: as §1

[8] = 0.063 µg/ml, genetic background: wild type
[9] = 0.063 µg/ml, genetic background: ΔmarA
[10] = 0.063 µg/ml, genetic background: Δrob
[11] = 0.063 µg/ml, genetic background: ΔsoxS
[12] = 0.13 µg/ml, genetic background: wild type
[13] = 0.13 µg/ml, genetic background: ΔmarA
[14] = 0.13 µg/ml, genetic background: Δrob
[15] = 0.13 µg/ml, genetic background: ΔsoxS
[16] = 0.25 µg/ml, genetic background: wild type
[17] = 0.25 µg/ml, genetic background: ΔmarA
[18] = 0.25 µg/ml, genetic background: Δrob
[19] = 0.25 µg/ml, genetic background: ΔsoxS
[20] = 0.5 µg/ml, genetic background: wild type
[21] = 0.5 µg/ml, genetic background: ΔmarA
[22] = 0.5 µg/ml, genetic background: Δrob
[23] = 0.5 µg/ml, genetic background: ΔsoxS

CO[C@@]12[C@H](COC(N)=O)C3=C(C(=O)C(C)=C(N)C3=O)N1C[C@@H]1N[C@@H]12 [Mitomycin C]
promoter activity interaction Z-score [1, 8]: 0.203 ± 0.26
promoter activity interaction Z-score [1, 9]: -0.582 ± 1.1
promoter activity interaction Z-score [1, 10]: 0.184 ± 0.69
promoter activity interaction Z-score [1, 11]: 0.15 ± 0.32
promoter activity interaction Z-score [1, 12]: -0.161 ± 0.0059
promoter activity interaction Z-score [1, 13]: 1.65 ± 0.15
promoter activity interaction Z-score [1, 14]: 0.0466 ± 0.51
promoter activity interaction Z-score [1, 15]: 0.106 ± 0.043
promoter activity interaction Z-score [1, 16]: 0.269 ± 0.076
promoter activity interaction Z-score [1, 17]: 0.437 ± 0.76
promoter activity interaction Z-score [1, 18]: -0.105 ± 0.42
promoter activity interaction Z-score [1, 19]: -0.0948 ± 0.4
promoter activity interaction Z-score [1, 20]: 0.332 ± 0.099
promoter activity interaction Z-score [1, 21]: 1.08 ± 0.83
promoter activity interaction Z-score [1, 22]: -0.0462 ± 0.55
promoter activity interaction Z-score [1, 23]: 0.117 ± 0.79
promoter activity interaction Z-score [2, 8]: -0.000521 ± 0.092
promoter activity interaction Z-score [2, 9]: -0.0389 ± 0.12
promoter activity interaction Z-score [2, 10]: 0.174 ± 0.0026
promoter activity interaction Z-score [2, 11]: -0.0406 ± 0.22
promoter activity interaction Z-score [2, 12]: 0.0648 ± 0.23
promoter activity interaction Z-score [2, 13]: 0.518 ± 1.1
promoter activity interaction Z-score [2, 14]: 0.208 ± 0.51
promoter activity interaction Z-score [2, 15]: 0.0422 ± 0.14
promoter activity interaction Z-score [2, 16]: 0.242 ± 0.24
promoter activity interaction Z-score [2, 17]: -0.125 ± 0.18
promoter activity interaction Z-score [2, 18]: 0.258 ± 0.1
promoter activity interaction Z-score [2, 19]: -0.121 ± 0.19
promoter activity interaction Z-score [2, 20]: -0.107 ± 0.17
promoter activity interaction Z-score [2, 21]: 0.219 ± 0.99
promoter activity interaction Z-score [2, 22]: -0.172 ± 0.14
promoter activity interaction Z-score [2, 23]: -0.177 ± 0.11
promoter activity interaction Z-score [3, 8]: 0.161 ± 0.24
promoter activity interaction Z-score [3, 9]: 0.0738 ± 0.13
promoter activity interaction Z-score [3, 10]: -0.0403 ± 0.002
promoter activity interaction Z-score [3, 11]: 0.173 ± 0.094
promoter activity interaction Z-score [3, 12]: -0.0611 ± 0.13
promoter activity interaction Z-score [3, 13]: 0.273 ± 0.08
promoter activity interaction Z-score [3, 14]: 0.135 ± 0.19
promoter activity interaction Z-score [3, 15]: 0.423 ± 0.057
promoter activity interaction Z-score [3, 16]: 0.189 ± 0.054
promoter activity interaction Z-score [3, 17]: 0.0506 ± 0.14
promoter activity interaction Z-score [3, 18]: -0.0293 ± 0.023
promoter activity interaction Z-score [3, 19]: -0.0557 ± 0.14
promoter activity interaction Z-score [3, 20]: -0.299 ± 0.0083
promoter activity interaction Z-score [3, 21]: -0.029 ± 0.23
promoter activity interaction Z-score [3, 22]: 0.266 ± 0.055
promoter activity interaction Z-score [3, 23]: 0.362 ± 0.13
promoter activity interaction Z-score [4, 8]: 0.468 ± 0.27
promoter activity interaction Z-score [4, 9]: -0.243 ± 0.38
promoter activity interaction Z-score [4, 10]: 0.492 ± 0.67
promoter activity interaction Z-score [4, 11]: 0.619 ± 0.42
promoter activity interaction Z-score [4, 12]: 0.0398 ± 0.41
promoter activity interaction Z-score [4, 13]: 1.58 ± 1
promoter activity interaction Z-score [4, 14]: 0.963 ± 0.14
promoter activity interaction Z-score [4, 15]: 0.857 ± 0.077
promoter activity interaction Z-score [4, 16]: 0.439 ± 0.22
promoter activity interaction Z-score [4, 17]: -0.0015 ± 0.17
promoter activity interaction Z-score [4, 18]: 1 ± 0.15
promoter activity interaction Z-score [4, 19]: -0.0721 ± 0.25
promoter activity interaction Z-score [4, 20]: 0.63 ± 0.16
promoter activity interaction Z-score [4, 21]: 1.34 ± 1.3
promoter activity interaction Z-score [4, 22]: 1.2 ± 0.71
promoter activity interaction Z-score [4, 23]: 0.778 ± 0.46
promoter activity interaction Z-score [5, 8]: 0.242 ± 0.52
promoter activity interaction Z-score [5, 9]: -0.678 ± 0.028
promoter activity interaction Z-score [5, 10]: 0.808 ± 0.56
promoter activity interaction Z-score [5, 11]: -0.138 ± 0.57
promoter activity interaction Z-score [5, 12]: 0.512 ± 0.4
promoter activity interaction Z-score [5, 13]: 2.91 ± 0.44
promoter activity interaction Z-score [5, 14]: 0.0783 ± 0.46
promoter activity interaction Z-score [5, 15]: 0.758 ± 1.5
promoter activity interaction Z-score [5, 16]: 1.16 ± 0.6
promoter activity interaction Z-score [5, 17]: 0.136 ± 0.099
promoter activity interaction Z-score [5, 18]: 0.453 ± 0.084
promoter activity interaction Z-score [5, 19]: -0.883 ± 0.36
promoter activity interaction Z-score [5, 20]: 1.05 ± 0.1
promoter activity interaction Z-score [5, 21]: 0.91 ± 0.79
promoter activity interaction Z-score [5, 22]: 0.226 ± 0.38
promoter activity interaction Z-score [5, 23]: -0.0862 ± 0.5
promoter activity interaction Z-score [6, 8]: 0.078 ± 0.11
promoter activity interaction Z-score [6, 9]: -0.129 ± 0.16
promoter activity interaction Z-score [6, 10]: -0.043 ± 0.0072
promoter activity interaction Z-score [6, 11]: 0.00107 ± 0.095
promoter activity interaction Z-score [6, 12]: -0.0775 ± 0.16
promoter activity interaction Z-score [6, 13]: -0.0258 ± 0.096
promoter activity interaction Z-score [6, 14]: -0.0896 ± 0.043
promoter activity interaction Z-score [6, 15]: -0.0792 ± 0.22
promoter activity interaction Z-score [6, 16]: 0.185 ± 0.009
promoter activity interaction Z-score [6, 17]: -0.158 ± 0.067
promoter activity interaction Z-score [6, 18]: 0.12 ± 0.092
promoter activity interaction Z-score [6, 19]: -0.0761 ± 0.073
promoter activity interaction Z-score [6, 20]: 0.163 ± 0.12
promoter activity interaction Z-score [6, 21]: -0.1 ± 0.14
promoter activity interaction Z-score [6, 22]: -0.0272 ± 0.011
promoter activity interaction Z-score [6, 23]: 0.103 ± 0.21
promoter activity interaction Z-score [7, 8]: 0.274 ± 0.61
promoter activity interaction Z-score [7, 9]: -0.71 ± 0.23
promoter activity interaction Z-score [7, 10]: -0.666 ± 0.03
promoter activity interaction Z-score [7, 11]: 0.252 ± 0.77
promoter activity interaction Z-score [7, 12]: 0.0384 ± 0.54
promoter activity interaction Z-score [7, 13]: 0.367 ± 0.36
promoter activity interaction Z-score [7, 14]: 0.81 ± 0.56
promoter activity interaction Z-score [7, 15]: 0.264 ± 0.25
promoter activity interaction Z-score [7, 16]: 0.00312 ± 0.045
promoter activity interaction Z-score [7, 17]: -0.556 ± 0.81
promoter activity interaction Z-score [7, 18]: 0.121 ± 0.86
promoter activity interaction Z-score [7, 19]: 1.27 ± 0.93
promoter activity interaction Z-score [7, 20]: 0.54 ± 0.56
promoter activity interaction Z-score [7, 21]: -0.295 ± 0.4
promoter activity interaction Z-score [7, 22]: 0.224 ± 0.11
promoter activity interaction Z-score [7, 23]: 1.46 ± 0.25

Source: the supplement of paper PMC12282887
